About 83,000 compounds went through this panel and 20% of them were active in at least one assay; those are over-represented in the sample as a whole.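 48-hour exposure, single concentration, 96-well plates; percent growth endpoint where 0 means no net growth. Active: below 10.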 A number with no mark means an inactive call. The source made the active and inactive calls.
Key:
Assay in all cases: NCI-60 one-dose screen, 48 h (100 = growth as untreated, 0 = no growth, -100 = all killed)
Settings in all cases: 10 µM
DU-145 prostate = system: DU-145 prostate
MALME-3M melanoma = system: MALME-3M melanoma
MDA-MB-231 breast = system: MDA-MB-231 breast
RXF 393 renal = system: RXF 393 renal
SF-268 CNS = system: SF-268 CNS
SF-295 CNS = system: SF-295 CNS
SF-539 CNS = system: SF-539 CNS
UACC-257 melanoma = system: UACC-257 melanoma
M14 melanoma = system: M14 melanoma
HCT-15 colon = system: HCT-15 colon
HT29 colon = system: HT29 colon
SNB-75 CNS = system: SNB-75 CNS
SNB-19 CNS = system: SNB-19 CNS
U251 CNS = system: U251 CNS
PC-3 prostate = system: PC-3 prostate
SK-MEL-5 melanoma = system: SK-MEL-5 melanoma
UACC-62 melanoma = system: UACC-62 melanoma
LOX IMVI melanoma = system: LOX IMVI melanoma
SK-MEL-28 melanoma = system: SK-MEL-28 melanoma
K-562 leukemia = system: K-562 leukemia

SMILES	growth (DU-145 prostate)	growth (MALME-3M melanoma)	growth (MDA-MB-231 breast)	growth (RXF 393 renal)	growth (SF-268 CNS)	growth (SF-295 CNS)	growth (SF-539 CNS)	growth (UACC-257 melanoma)	growth (M14 melanoma)	growth (HCT-15 colon)	growth (HT29 colon)	growth (SNB-75 CNS)	growth (SNB-19 CNS)	growth (U251 CNS)	growth (PC-3 prostate)	growth (SK-MEL-5 melanoma)	growth (UACC-62 melanoma)	growth (LOX IMVI melanoma)	growth (SK-MEL-28 melanoma)	growth (K-562 leukemia)
CCCCCC(=O)O[C@]1(C(C)=O)CCC2C3CCC4=CC(=O)CC[C@]4(C)C3CC[C@@]21C (stereo partly drawn)	55.4%	62.1%	29.1%	53.2%	43.6%	13.1%	74.8%	14%	23.8%	26.2%	16.6%	46.3%	43.7%	23.9%	6.12% (active)	-1.8% (active)	18.5%	10.4%	49.4%	
C[C@H]1[C@H](OC(=O)CCC(=O)O)O[C@@H]2O[C@]3(C)CC[C@H]4[C@H](C)CC[C@@H]1[C@@]24OO3	82.7%	74.8%	65.1%	55.9%	55.6%	11.6%	31.9%	50.8%	39.7%	16.7%	23.8%	61.8%	57.9%	36.5%	25%	28%	36.4%	-49.5% (active)	70.5%	
Cc1cc(CC(C)CC(C)(C)C)n(O)c(=O)c1 (stereo not drawn) (tested in a mixture with another compound)	19.5%	8.49% (active)	38.3%	42.1%	14.4%	6.87% (active)	6.73% (active)	-1.79% (active)	-35.9% (active)	23.8%	53.2%	16.7%	26%	17.8%	33.9%	-1.17% (active)	-8.65% (active)	7.96% (active)	25.1%	
CCc1cc(Cl)c(OC)c(C(=O)NCC2CCCN2CC)c1O (stereo not drawn)	102%	108%	50.6%	73%	98.2%	85%	103%	87.7%	103%	91.8%	89.5%	67.1%	91.2%	83.8%	73.7%	83.4%	97%	90.6%	109%	
CCCc1nc(C(C)(C)O)c(C(=O)O)n1Cc1ccc(-c2ccccc2-c2nn[nH]n2)cc1	120%	102%	109%	117%	101%	95.3%	103%	103%	109%	101%	93.6%	66.9%	102%	103%	95.9%	110%	94.5%	94.7%	108%	
CN1C(C(=O)Nc2ccccn2)=C(O)c2sc(Cl)cc2S1(=O)=O	106%	102%	105%	111%	100%	94.8%	117%	100%	108%	112%	103%	89.5%	104%		87.9%	102%	92.4%	96%		
C[C@@H](O)[C@H]1C(=O)N2C(C(=O)O)=C(SCCN=CN)C[C@H]12	-7.37% (active)	-60.1% (active)	9.83% (active)	1.5% (active)	-4.56% (active)	-5.26% (active)	3.65% (active)	-31% (active)	-44.7% (active)	8.86% (active)	-3.23% (active)	0.941% (active)	8.6% (active)	2.44% (active)	1.74% (active)	-87.2% (active)	-38.8% (active)	-42.6% (active)	-41.3% (active)	
OC(CNc1ccnc2cc(Cl)ccc12)CNC1CCCCC1 (stereo not drawn)	91.6%	101%	54.4%	33.5%	89.8%	83.5%	63.1%	-37.5% (active)	-15.6% (active)	75.6%	31.3%	87.4%	100%	63.1%	69.4%	15.3%	61.4%	73%	23.3%	
CO[C@H]1CC(O[C@@H]2/C(C)=C/C[C@@H]3C[C@@H](C[C@]4(C=C[C@H](C)[C@@H](C5CCCCC5)O4)O3)OC(=O)[C@@H]3C=C(C)[C@@H](O)[C@H]4OC/C(=C\C=C\[C@@H]2C)[C@]43O)O[C@@H](C)C1O[C@H]1C[C@H](OC)[C@@H](O)[C@H](C)O1 (stereo partly drawn)	-98.4% (active)	-68.1% (active)	-81.1% (active)	-95.5% (active)	-81.5% (active)	-84.6% (active)	-72.3% (active)	-84% (active)	-88% (active)	-79.2% (active)	-71.9% (active)	-66.8% (active)	-5.35% (active)	-91.2% (active)	-59.6% (active)	-97.8% (active)	-78.1% (active)	-97.3% (active)	-64.6% (active)	
O=C(CCCCCCC(=O)Nc1ccccc1)NO	3.46% (active)	1.69% (active)	16.4%	-39.9% (active)	14.9%	-22.6% (active)	16.8%	-26% (active)	23%	33.9%	7.15% (active)	18%	25%	-20.1% (active)	10.4%	-54.4% (active)	-42.8% (active)	-3.4% (active)	5.94% (active)	
O=C(Nc1ccc(OCc2nnc(-c3ccc(Cl)cc3)o2)c(F)c1)Nc1ccc(Cl)c(C(F)(F)F)c1	9.34% (active)			-10.2% (active)	22.5%	1.05% (active)	12.3%	-4.65% (active)	3.31% (active)	9.78% (active)	-3.97% (active)	20.4%		-2.02% (active)	5.92% (active)	-35.7% (active)		3.22% (active)	20.2%	11.2%
COc1cc(C2CC(c3cc(Cl)c(C)cc3O)=NN2c2ccc(S(N)(=O)=O)cc2)cc(OC)c1OC (stereo not drawn)	35.9%	31.9%	-8.53% (active)	-2.73% (active)	24.6%	22%	2.6% (active)	44.7%	-26.5% (active)	16.7%	1.52% (active)	45.7%	48.7%	16.9%	0.104% (active)	-4.95% (active)	16.3%	16.2%	31.7%	
CC1/C=C/C=C/C=C/C=C/C=C/C=C/C=C/C(O[C@@H]2O[C@H](C)[C@H](O)[C@@H](O)[C@@H]2N)CC(O)C(C(=O)O)C(O)CC(=O)CC(O)CC(O)CC(O)CC(=O)CCCC(=O)CC(=O)OC1C(C)CC(C)C(O)CC(=O)c1ccc(N)cc1 (stereo partly drawn)	-98.7% (active)	-92.5% (active)	-94.8% (active)	-90.9% (active)	-95.8% (active)	-95.3% (active)	-71.4% (active)	-99.7% (active)	-88.7% (active)	-95.5% (active)	-76.7% (active)	-96.6% (active)	-99% (active)	-100% (active)	-95.7% (active)	-99% (active)	-98.7% (active)	-96.9% (active)		
C#C[C@]1(O)CCC2C3CCc4cc(OC5CCCC5)ccc4C3CC[C@@]21C (stereo partly drawn)	89%	121%	50.6%	97.7%	71.3%	77.2%	101%	92.6%	80.2%	24%	0.124% (active)	96%	104%	69.9%	57.9%	100%	81.1%	42%	103%	
CCCCC(CC)CN=C(N)NC(N)=NCCCCCCN=C(N)NC(N)=NCC(CC)CCCC (stereo not drawn)	-98.1% (active)	-73% (active)	-84.6% (active)	-43.5% (active)	-82.8% (active)	-84.8% (active)	-76.9% (active)	-47.1% (active)	-65.1% (active)	7.37% (active)	-82.8% (active)	-72.5% (active)	-87.2% (active)	-89.8% (active)	-69.7% (active)	-89.8% (active)	-58% (active)	-80.8% (active)	-79.6% (active)	
O=C1Cc2cc(CCN3CCN(c4nsc5ccccc45)CC3)c(Cl)cc2N1	95.4%	94.2%	89.5%	91.7%	92.9%	91.9%	105%	86.3%	105%	85.1%	90.1%	78.8%	94.1%	94.7%	72.3%	92%	84.8%	96.8%	90.3%	

Source: PubChem BioAssay (NCI)
